Data: publication PMC7862700, “An all-to-all approach to the identification of sequence-specific readers for epigenetic DNA modifications on cytosine”

Columns and labels:
Assay in all cases: DAPPL (digital affinity profiling via proximity ligation, sequencing); 10 mM Tris-HCl pH 7.5, 50 mM NaCl, 1 mM DTT, 4% glycerol, room temperature, 30 min; GST-TFs on glutathione beads, 16-mer random dsDNA library, 0.1% formaldehyde crosslink after washing; high values mean tight binding
[1] = biological target: T1, FLI1 (Homo sapiens, UniProt Q01543 1-452); conditions: protein: recombinant; tags: N-terminal GST; dsDNA, one strand shown
T1 sequence: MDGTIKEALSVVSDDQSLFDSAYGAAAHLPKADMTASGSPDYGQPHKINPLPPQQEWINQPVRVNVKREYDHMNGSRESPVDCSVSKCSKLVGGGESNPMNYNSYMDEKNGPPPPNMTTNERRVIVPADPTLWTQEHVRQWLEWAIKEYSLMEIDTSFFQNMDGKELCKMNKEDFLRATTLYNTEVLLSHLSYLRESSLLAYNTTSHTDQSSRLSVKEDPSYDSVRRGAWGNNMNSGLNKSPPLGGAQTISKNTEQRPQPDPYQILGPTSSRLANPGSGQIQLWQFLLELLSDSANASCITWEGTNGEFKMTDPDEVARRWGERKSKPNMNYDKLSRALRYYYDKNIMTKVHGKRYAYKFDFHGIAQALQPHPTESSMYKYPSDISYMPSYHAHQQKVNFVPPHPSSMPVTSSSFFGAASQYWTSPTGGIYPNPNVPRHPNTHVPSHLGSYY
Method in brief: (§1)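 Pools of DNA-barcoded human transcription factors, expressed in yeast as GST fusions on glutathione beads and combined with a tag-only sample, were incubated with 200 nmole of a 16-mer random double-stranded DNA library. Incubation took 30 min at room temperature in Tris/NaCl/DTT/glycerol buffer and was followed by washing, 0.1% formaldehyde crosslinking, proximity ligation (BsaI/T4 ligase, 1 h, 37 °C), PCR amplification and sequencing on an Illumina NextSeq500. Binding signal is the ratio of a hexamer's read frequency for a factor to its frequency for the tag-only sample.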

[2] = biological target: T2, ELK1 (Homo sapiens, UniProt P19419 1-428); conditions: protein: recombinant; tags: N-terminal GST; dsDNA, one strand shown
T2 sequence: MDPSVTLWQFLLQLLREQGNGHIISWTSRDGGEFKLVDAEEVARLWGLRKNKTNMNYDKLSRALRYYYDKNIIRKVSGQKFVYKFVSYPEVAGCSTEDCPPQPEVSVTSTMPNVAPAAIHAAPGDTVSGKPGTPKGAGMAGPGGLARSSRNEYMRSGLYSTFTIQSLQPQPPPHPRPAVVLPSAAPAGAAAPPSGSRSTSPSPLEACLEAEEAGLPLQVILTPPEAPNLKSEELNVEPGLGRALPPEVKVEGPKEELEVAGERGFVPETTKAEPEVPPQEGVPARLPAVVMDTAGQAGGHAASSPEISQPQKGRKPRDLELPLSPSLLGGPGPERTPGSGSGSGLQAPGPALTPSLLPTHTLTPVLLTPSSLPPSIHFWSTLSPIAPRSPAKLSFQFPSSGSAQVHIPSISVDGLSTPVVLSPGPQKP
Method in brief: as §1

[3] = biological target: T3, GABPA (Homo sapiens, UniProt Q06546 1-454); conditions: protein: recombinant; tags: N-terminal GST; dsDNA, one strand shown
T3 sequence: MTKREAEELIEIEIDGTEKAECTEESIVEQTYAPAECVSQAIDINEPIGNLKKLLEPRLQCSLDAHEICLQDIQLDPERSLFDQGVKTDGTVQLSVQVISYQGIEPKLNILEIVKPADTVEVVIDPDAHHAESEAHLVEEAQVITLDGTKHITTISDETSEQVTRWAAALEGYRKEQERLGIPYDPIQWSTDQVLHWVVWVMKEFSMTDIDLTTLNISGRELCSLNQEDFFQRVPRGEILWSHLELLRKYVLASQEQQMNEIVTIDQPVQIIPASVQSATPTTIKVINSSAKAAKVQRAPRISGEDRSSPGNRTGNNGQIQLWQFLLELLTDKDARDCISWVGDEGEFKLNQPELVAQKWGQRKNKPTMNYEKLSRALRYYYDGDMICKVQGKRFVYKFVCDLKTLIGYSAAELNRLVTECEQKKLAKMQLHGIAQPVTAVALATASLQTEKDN
Method in brief: as §1

[4] = biological target: T4, ERG (Homo sapiens, UniProt P11308 1-479); conditions: protein: recombinant; tags: N-terminal GST; dsDNA, one strand shown
T4 sequence: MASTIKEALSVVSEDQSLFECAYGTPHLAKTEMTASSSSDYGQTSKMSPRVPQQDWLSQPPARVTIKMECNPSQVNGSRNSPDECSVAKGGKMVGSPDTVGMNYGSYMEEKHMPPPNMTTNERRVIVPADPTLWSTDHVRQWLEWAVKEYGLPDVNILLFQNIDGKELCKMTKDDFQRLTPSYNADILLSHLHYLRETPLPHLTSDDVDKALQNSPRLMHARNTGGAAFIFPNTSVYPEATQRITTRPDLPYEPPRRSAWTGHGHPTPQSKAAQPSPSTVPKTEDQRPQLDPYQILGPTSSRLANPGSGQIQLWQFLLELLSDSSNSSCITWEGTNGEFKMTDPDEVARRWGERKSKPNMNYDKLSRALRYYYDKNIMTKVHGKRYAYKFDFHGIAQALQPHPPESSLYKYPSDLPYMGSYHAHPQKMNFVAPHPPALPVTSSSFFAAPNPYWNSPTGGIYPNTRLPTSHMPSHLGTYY
Method in brief: as §1

[5] = biological target: ELF1 (Homo sapiens, UniProt P32519 1-619); conditions: protein: recombinant; tags: N-terminal GST; dsDNA, one strand shown
Method in brief: as §1

[6] = biological target: T5, EHF (Homo sapiens, UniProt Q9NZC4 1-300); conditions: protein: recombinant; tags: N-terminal GST; dsDNA, one strand shown
T5 sequence: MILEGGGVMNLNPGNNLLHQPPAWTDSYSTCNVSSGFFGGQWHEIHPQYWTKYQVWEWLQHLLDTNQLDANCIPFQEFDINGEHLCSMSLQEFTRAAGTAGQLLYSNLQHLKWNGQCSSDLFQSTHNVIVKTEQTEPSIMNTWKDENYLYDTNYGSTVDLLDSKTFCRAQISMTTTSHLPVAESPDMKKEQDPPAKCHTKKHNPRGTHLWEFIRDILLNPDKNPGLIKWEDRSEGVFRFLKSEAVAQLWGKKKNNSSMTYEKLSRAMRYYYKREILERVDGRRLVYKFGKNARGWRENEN
Method in brief: as §1

[7] = biological target: SPI1 (Homo sapiens, UniProt P17947 1-270); conditions: protein: recombinant; tags: N-terminal GST; dsDNA, one strand shown
Method in brief: as §1

[8] = biological target: SPIB (Homo sapiens, UniProt Q01892 1-262); conditions: protein: recombinant; tags: N-terminal GST; dsDNA, one strand shown
Method in brief: as §1

[9] = biological target: T6, ELK3 (Homo sapiens, UniProt P41970 1-407); conditions: protein: recombinant; tags: N-terminal GST; dsDNA, one strand shown
T6 sequence: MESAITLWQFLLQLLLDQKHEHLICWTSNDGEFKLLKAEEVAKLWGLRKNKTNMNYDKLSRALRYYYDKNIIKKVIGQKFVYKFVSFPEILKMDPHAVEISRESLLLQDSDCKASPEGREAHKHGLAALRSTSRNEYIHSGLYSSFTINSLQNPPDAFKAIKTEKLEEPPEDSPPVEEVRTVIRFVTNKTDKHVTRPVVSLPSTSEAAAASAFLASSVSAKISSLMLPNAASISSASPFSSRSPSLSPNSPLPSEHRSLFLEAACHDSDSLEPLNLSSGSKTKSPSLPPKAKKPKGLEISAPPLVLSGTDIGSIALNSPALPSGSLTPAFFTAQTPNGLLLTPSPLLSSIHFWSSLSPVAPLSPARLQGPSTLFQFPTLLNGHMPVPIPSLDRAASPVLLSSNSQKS
Method in brief: as §1

[10] = biological target: T7, FEV (Homo sapiens, UniProt Q99581 1-238); conditions: protein: recombinant; tags: N-terminal GST; dsDNA, one strand shown
T7 sequence: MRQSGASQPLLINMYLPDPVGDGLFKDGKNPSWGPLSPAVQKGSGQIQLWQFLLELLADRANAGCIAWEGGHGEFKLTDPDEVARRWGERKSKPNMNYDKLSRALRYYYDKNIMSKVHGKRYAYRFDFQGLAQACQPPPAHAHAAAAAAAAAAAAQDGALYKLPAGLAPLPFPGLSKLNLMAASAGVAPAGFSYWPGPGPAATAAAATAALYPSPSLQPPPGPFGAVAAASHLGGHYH
Method in brief: as §1

[11] = biological target: ETV5 (Homo sapiens, UniProt P41161 1-510); conditions: protein: recombinant; tags: N-terminal GST; dsDNA, one strand shown
Method in brief: as §1

[12] = biological target: HSF1 (Homo sapiens, UniProt Q00613 1-529); conditions: protein: recombinant; tags: N-terminal GST; chain copies: 3; dsDNA, one strand shown
Method in brief: as §1

[13] = biological target: T8, SPIC (Homo sapiens, UniProt Q8N5J4 1-248); conditions: protein: recombinant; tags: N-terminal GST; dsDNA, one strand shown
T8 sequence: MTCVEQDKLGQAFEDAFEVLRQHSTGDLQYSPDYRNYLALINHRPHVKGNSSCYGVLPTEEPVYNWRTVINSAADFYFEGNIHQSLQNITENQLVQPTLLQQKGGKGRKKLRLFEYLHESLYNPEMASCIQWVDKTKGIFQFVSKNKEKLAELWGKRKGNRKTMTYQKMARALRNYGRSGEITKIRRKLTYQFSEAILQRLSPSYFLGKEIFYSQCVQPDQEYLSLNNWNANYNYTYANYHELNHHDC
Method in brief: as §1

[14] = biological target: ELF4 (Homo sapiens, UniProt Q99607 1-663); conditions: protein: recombinant; tags: N-terminal GST; dsDNA, one strand shown
Method in brief: as §1

[15] = biological target: T9, ELK4 (Homo sapiens, UniProt P28324-2 1-405); conditions: protein: recombinant; tags: N-terminal GST; dsDNA, one strand shown
T9 sequence: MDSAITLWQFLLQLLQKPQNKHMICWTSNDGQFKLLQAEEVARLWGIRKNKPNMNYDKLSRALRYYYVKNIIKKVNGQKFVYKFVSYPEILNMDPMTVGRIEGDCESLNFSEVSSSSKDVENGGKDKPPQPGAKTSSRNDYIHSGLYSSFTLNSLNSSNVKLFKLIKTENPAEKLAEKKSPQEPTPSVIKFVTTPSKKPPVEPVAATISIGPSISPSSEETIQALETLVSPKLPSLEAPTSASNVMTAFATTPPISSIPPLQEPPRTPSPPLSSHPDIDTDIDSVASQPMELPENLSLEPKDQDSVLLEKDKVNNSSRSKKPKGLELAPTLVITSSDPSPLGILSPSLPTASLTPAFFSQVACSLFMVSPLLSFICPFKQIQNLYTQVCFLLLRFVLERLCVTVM
Method in brief: as §1

[16] = biological target: T10, ETV2 (Homo sapiens, UniProt O00321 1-342); conditions: protein: recombinant; tags: N-terminal GST; dsDNA, one strand shown
T10 sequence: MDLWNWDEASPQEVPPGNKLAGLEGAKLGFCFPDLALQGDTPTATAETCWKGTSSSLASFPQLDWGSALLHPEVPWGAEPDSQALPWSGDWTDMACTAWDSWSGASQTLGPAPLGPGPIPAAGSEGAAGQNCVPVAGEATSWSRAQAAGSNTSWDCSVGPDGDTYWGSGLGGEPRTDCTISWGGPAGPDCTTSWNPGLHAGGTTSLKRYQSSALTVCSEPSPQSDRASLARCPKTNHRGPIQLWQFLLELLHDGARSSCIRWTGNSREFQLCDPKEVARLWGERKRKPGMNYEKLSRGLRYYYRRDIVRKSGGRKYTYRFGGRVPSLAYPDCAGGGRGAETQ
Method in brief: as §1

[17] = biological target: T11, ELF3 (Homo sapiens, UniProt P78545 1-371); conditions: protein: recombinant; tags: N-terminal GST; dsDNA, one strand shown
T11 sequence: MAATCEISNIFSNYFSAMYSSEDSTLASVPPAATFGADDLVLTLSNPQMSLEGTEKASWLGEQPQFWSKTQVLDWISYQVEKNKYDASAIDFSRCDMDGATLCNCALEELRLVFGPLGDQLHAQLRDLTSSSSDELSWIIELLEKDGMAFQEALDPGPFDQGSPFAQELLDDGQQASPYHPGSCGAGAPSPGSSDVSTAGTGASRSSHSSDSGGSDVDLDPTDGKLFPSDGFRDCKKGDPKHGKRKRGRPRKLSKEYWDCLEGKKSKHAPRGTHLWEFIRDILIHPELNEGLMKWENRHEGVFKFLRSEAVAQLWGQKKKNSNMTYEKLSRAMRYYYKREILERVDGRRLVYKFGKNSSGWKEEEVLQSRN
Method in brief: as §1

[18] = biological target: CRX (Homo sapiens, UniProt O43186 1-299); conditions: protein: recombinant; tags: N-terminal GST; dsDNA, one strand shown
Method in brief: as §1

[19] = biological target: ETV1 (Homo sapiens, UniProt P50549 1-477); conditions: protein: recombinant; tags: N-terminal GST; dsDNA, one strand shown
Method in brief: as §1

Chain of CRX (O43186 whole entry): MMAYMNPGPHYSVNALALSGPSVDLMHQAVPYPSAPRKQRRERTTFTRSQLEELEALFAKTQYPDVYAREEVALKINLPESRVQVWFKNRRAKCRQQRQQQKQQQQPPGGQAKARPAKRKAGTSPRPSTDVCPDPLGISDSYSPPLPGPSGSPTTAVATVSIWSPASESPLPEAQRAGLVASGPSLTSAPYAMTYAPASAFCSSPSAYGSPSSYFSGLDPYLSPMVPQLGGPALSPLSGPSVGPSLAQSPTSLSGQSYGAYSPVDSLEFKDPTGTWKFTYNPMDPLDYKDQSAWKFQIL
Chain of ELF4 (Q99607 whole entry): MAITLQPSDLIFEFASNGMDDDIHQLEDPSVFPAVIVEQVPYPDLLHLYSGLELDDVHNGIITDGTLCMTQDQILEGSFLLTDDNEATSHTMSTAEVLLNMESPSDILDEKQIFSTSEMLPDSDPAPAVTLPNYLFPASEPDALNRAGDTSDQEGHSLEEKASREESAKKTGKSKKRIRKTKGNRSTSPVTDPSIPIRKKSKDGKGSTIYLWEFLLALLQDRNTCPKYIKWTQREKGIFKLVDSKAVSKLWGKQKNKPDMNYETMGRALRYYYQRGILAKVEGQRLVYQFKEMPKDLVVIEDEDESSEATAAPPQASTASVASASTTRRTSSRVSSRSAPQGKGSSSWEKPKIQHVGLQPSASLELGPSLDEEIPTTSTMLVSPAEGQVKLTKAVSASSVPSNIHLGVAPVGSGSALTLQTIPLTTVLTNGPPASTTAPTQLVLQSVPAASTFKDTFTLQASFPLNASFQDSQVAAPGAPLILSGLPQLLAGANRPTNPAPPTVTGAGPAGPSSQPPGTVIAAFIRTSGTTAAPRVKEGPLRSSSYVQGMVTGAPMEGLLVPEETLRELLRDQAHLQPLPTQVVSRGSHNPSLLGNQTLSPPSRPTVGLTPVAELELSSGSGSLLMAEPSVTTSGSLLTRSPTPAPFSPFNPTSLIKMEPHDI
Chain of ETV1 (P50549 whole entry): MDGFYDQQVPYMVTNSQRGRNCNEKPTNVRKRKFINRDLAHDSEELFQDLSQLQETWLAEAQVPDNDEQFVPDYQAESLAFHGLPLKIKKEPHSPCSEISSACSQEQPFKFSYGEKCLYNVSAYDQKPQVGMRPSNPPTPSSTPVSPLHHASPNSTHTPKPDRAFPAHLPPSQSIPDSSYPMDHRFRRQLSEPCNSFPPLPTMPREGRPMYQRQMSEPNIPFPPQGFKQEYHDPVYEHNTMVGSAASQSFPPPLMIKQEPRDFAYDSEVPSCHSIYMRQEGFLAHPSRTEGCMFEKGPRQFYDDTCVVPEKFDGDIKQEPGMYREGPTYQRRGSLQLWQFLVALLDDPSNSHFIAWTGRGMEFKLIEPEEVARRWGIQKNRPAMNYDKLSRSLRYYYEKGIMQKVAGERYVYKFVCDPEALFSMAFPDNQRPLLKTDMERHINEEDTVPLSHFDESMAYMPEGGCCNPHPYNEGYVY
Chain of ETV5 (P41161 whole entry): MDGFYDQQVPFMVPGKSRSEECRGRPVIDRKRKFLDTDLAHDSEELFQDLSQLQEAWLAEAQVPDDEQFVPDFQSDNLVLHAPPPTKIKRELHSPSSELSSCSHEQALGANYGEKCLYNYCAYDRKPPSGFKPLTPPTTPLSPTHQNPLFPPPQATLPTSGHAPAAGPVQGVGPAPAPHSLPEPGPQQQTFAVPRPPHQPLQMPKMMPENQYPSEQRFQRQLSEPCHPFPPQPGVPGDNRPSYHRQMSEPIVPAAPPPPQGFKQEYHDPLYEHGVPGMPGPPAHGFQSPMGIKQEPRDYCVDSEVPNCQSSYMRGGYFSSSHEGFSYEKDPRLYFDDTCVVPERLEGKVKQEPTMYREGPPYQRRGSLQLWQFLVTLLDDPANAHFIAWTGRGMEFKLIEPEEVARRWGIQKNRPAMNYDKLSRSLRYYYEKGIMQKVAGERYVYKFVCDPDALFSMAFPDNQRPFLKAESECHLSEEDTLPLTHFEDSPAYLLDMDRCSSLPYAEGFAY
Chain of SPIB (Q01892 whole entry): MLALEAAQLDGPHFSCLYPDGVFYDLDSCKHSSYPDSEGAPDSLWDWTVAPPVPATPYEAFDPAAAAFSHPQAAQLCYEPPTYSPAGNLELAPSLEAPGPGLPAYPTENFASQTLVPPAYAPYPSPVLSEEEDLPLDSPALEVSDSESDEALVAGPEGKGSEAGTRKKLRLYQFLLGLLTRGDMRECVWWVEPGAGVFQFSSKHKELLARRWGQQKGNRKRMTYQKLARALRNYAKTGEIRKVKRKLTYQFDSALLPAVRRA
Chain of HSF1 (Q00613 whole entry): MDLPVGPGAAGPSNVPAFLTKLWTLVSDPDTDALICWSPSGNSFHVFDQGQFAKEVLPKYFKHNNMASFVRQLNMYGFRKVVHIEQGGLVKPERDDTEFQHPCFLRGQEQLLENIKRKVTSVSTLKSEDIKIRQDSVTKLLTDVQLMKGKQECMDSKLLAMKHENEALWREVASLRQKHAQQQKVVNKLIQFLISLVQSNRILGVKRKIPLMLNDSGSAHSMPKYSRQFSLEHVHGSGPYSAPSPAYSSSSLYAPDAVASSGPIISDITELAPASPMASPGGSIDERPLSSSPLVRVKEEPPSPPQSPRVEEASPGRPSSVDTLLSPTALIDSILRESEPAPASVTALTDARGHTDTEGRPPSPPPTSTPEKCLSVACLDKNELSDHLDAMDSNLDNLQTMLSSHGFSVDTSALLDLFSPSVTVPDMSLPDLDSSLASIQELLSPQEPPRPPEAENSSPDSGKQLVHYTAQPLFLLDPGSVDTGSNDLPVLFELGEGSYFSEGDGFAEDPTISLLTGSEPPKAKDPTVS
Chain of ELF1 (P32519 whole entry): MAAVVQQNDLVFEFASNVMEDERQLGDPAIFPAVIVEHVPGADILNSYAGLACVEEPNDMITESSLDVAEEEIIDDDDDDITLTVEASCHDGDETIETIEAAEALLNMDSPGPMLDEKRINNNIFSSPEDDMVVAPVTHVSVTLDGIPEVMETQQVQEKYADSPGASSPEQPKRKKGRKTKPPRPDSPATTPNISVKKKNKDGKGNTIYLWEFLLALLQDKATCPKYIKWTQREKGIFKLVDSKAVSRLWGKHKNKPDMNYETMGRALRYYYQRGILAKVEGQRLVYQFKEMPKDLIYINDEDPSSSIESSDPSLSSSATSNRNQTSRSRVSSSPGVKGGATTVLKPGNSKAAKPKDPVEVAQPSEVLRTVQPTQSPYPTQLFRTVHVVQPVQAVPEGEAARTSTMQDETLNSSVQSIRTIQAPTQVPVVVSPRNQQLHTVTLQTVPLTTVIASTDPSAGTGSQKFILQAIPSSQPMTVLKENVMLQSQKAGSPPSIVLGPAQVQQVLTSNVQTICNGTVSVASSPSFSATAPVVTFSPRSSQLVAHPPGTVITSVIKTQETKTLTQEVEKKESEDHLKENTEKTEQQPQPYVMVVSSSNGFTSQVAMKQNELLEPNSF

For TTCAGC, the binding signal [1] was 1.27 fold enrichment (6-mer frequency, TF over GST control), the binding signal [2] was 1.2 fold enrichment (6-mer frequency, TF over GST control) and the binding signal [3] was 1.26 fold enrichment (6-mer frequency, TF over GST control). For the same sequence, the binding signal [4] was 1.24 fold enrichment (6-mer frequency, TF over GST control), the binding signal [5] was 1.23 fold enrichment (6-mer frequency, TF over GST control) and the binding signal [6] was 1.25 fold enrichment (6-mer frequency, TF over GST control). The binding signal [7] was 1.18 fold enrichment (6-mer frequency, TF over GST control), the binding signal [8] was 1.18 fold enrichment (6-mer frequency, TF over GST control) and the binding signal [9] was 1.27 fold enrichment (6-mer frequency, TF over GST control). The binding signal [10] was 1.25 fold enrichment (6-mer frequency, TF over GST control), the binding signal [11] was 1.22 fold enrichment (6-mer frequency, TF over GST control) and the binding signal [12] was 1.04 fold enrichment (6-mer frequency, TF over GST control). The binding signal [13] was 1.16 fold enrichment (6-mer frequency, TF over GST control), the binding signal [14] was 1.28 fold enrichment (6-mer frequency, TF over GST control) and the binding signal [15] was 1.23 fold enrichment (6-mer frequency, TF over GST control). The binding signal [16] was 1.14 fold enrichment (6-mer frequency, TF over GST control), the binding signal [17] was 1.27 fold enrichment (6-mer frequency, TF over GST control) and the binding signal [18] was 1.19 fold enrichment (6-mer frequency, TF over GST control). The binding signal [19] was 1.3 fold enrichment (6-mer frequency, TF over GST control).
